From PubChem BioAssay
The source made the active and inactive calls.

Assay: PSAC antagonists in infected red cells, primary screen, cell-based, P. falciparum Indochina, OD700, 18 h (AID 1157)
Settings: P. falciparum Indochina infected erythrocytes, osmotic lysis OD700, 18 h; higher = more signal, called active from +8 up or from −8 down

In the case of `CCCCC(O)C1C=CC2C(=O)N(c3ccccc3)C(=O)C2N1Nc1ccccc1F` (stereo unspecified), the z-score is reported as 1.19 (inactive).
In the case of `[N-]=[N+]=Nc1ccccc1C[C@]1(C(=O)NCC(O)CO)N=C(c2ccc(OCCCO)cc2)O[C@H]1c1ccccc1N=[N+]=[N-]` (stereo partly specified), the z-score is reported as 2.68 (inactive).
With `C=C(CCCC)/C(=C/C[C@@H](OC(C)=O)c1ccccc1OCCO)c1cnc2ccccc2c1` the z-score was 1.39 (inactive).
With `OC([C@@H]1CC(c2ccccc2)=NO1)[C@H]1CC(c2ccccc2)=NO1` (stereo partly specified) the z-score was 1.07 (inactive).
In the case of `[N-]=[N+]=NCc1ccccc1[C@H]1OC(c2ccc(OCCCO)cc2)=N[C@@]1(Cc1ccccc1)C(=O)NCc1ccccc1`, the z-score is reported as 1.77 (inactive).
With `O=C(NCc1ccccc1)[C@@H]1c2ccccc2C(=O)N(CC23CC4CC(CC(C4)C2)C3)[C@H]1c1ccc(CO)cc1` the z-score was 0.134 (inactive).

Assay: modulators of S6 phosphorylation in cells, primary screen, cell-based, A549, cytoblot, luminescence, serum-stimulated (AID 1158);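 further: serum-stimulated A549 lung adenocarcinoma cells; signal is phosphorylated S6 detected by cytoblot immunostaining with HRP secondary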
Settings: A549 phospho-S6 cytoblot, 5 h, higher = more signal

First: O=C1C2C=CC(C(O)C3CCCCC3)N(Nc3ccc([N+](=O)[O-])cc3)C2C(=O)N1c1ccccc1 (stereo unspecified)
Second: Cc1ccc(C(C)CC(O)C2C=CC3C(=O)N(c4ccccc4)C(=O)C3N2Nc2ccc([N+](=O)[O-])cc2)o1 (stereo unspecified)
The z-score of the first is higher: -0.185 for the first, -0.359 for the second.

Going from `C=CCNC(=O)[C@H]1[C@@H]2C(=O)O[C@@H](c3ccccc3)[C@@H](c3ccccc3)N2[C@@H](c2ccc(OCCO)cc2)[C@]12C(=O)N(C(=O)OCCOC)c1ccccc12` to `C=CCNC(=O)[C@@H]1[C@H]2C(=O)O[C@H](c3ccccc3)[C@H](c3ccccc3)N2[C@H](c2ccccc2OCCO)[C@@]12C(=O)N(C(=O)OCCOC)c1ccc(C#CCNC(N)=O)cc12`, the z-score rises from 0.182 to 0.425.

Going from `O=C1C2C=CC(C(O)c3c(F)cccc3Cl)N(Nc3ccccc3)C2C(=O)N1c1ccccc1` (stereo unspecified) to `CCCCC(O)C1C=CC2C(=O)N(c3ccccc3)C(=O)C2N1Nc1ccccc1F` (stereo unspecified), the z-score falls from -0.458 to -1.3.

First: CC(C)c1ccc(NN2C(C(O)c3cc(C(F)(F)F)cc(C(F)(F)F)c3)C=CC3C(=O)N(c4ccccc4)C(=O)C32)cc1 (stereo unspecified)
Second: COc1ccc(CCNC(=O)[C@@]2(C)c3ccccc3C(=O)N(Cc3cc(F)cc(C(F)(F)F)c3)[C@H]2c2ccc(CO)cc2)cc1
The z-score of the first is higher: 0.122 for the first, 0.0269 for the second.

First: [N-]=[N+]=NCc1ccccc1C[C@]1(C(=O)O)N=C(c2ccc(OCCCO)cc2)O[C@H]1c1ccccc1N=[N+]=[N-]
Second: [N-]=[N+]=Nc1ccccc1C[C@]1(C(=O)NCC(O)CO)N=C(c2ccc(OCCCO)cc2)O[C@H]1c1ccccc1N=[N+]=[N-] (stereo partly specified)
The z-score of the first is higher: 0.468 for the first, 0.0471 for the second.

Compared with `O=C1O[C@H](c2ccccc2)[C@H](c2ccccc2)N2[C@H]1[C@@H](C(=O)NC[C@H](O)c1ccccc1)[C@]1(C(=O)Nc3ccccc31)[C@H]2c1ccc(OCCO)cc1`, `O=C1O[C@@H](c2ccccc2)[C@@H](c2ccccc2)N2[C@@H](c3ccc(OCCO)cc3)[C@]3(C(=O)Nc4ccccc43)[C@@H](C(=O)NC[C@H](O)c3ccccc3)[C@H]12` is lower in z-score: 0.0578 for the first, -0.29 for the second.

First: COC(=O)[C@@]1(Cc2ccc(F)cc2)[C@H]2c3cc(C(=O)N4CCCC4)n(Cc4ccc(C)o4)c3C[C@H]2CN1C(=O)c1ccccc1
Second: O=C1c2ccccc2[C@](Cc2ccccc2I)(C(=O)NC2CC2)[C@H](c2ccc(CO)cc2)N1C1CCCCC1
The z-score of the first is higher: -0.118 for the first, -0.471 for the second.

First: COc1ccc([Si](C)(C)[C@H]2[C@H](CCn3cc([C@H](O)c4ccccc4)nn3)O[C@@]3(C(=O)N(Cc4cccc(N5CCOC5=O)c4)c4ccccc43)[C@@H]2C)cc1
Second: COCCOC(=O)N1C(=O)[C@@]2(c3cc(C#CCCO)ccc31)[C@H](C(=O)Nc1nc3ccccc3s1)[C@H]1C(=O)O[C@H](c3ccccc3)[C@H](c3ccccc3)N1[C@@H]2c1ccc(OCCO)cc1
The z-score of the first is higher: 0.17 for the first, -0.548 for the second.

First: C=C(/C(=C/C[C@@H](OC(C)=O)c1ccc(OCCO)cc1)c1cnc2ccccc2c1)C(C)C
Second: C=C(CCCC)/C(=C/C[C@@H](OC(C)=O)c1ccccc1OCCO)c1cnc2ccccc2c1
The z-score of the first is higher: 0.853 for the first, 0.132 for the second.

Compared with `O=C1OCC=C[C@H]2OC34C=CCN(CCN5CCOCC5)C(=O)[C@H]3N(CCCO)C(=O)[C@@H]4[C@@H]12` (stereo partly specified), `CCCCCN1CC=CC23O[C@@H]4/C=C\CCCOC(=O)C4[C@H]2C(=O)N(CCCO)[C@@H]3C1=O` (stereo partly specified) is lower in z-score: 1.08 for the first, 0.696 for the second.

Compared with `C=CC[C@]1(C(=O)NCCCOC)N=C(c2ccc(OCCCO)cc2)O[C@H]1c1ccccc1N=[N+]=[N-]`, `C=CC[C@@]1(C(N)=O)N=C(c2ccc(OCCCO)cc2)O[C@@H]1c1ccccc1CN=[N+]=[N-]` is higher in z-score: -0.403 for the first, 2.43 for the second.

First: COCC(=C=CC[C@H](O)c1ccccc1OCCO)C[C@H](O)c1cc(Cl)cc(Cl)c1O
Second: COC(=O)c1c(CC[C@@H](CO)NC(=O)N2CCC[C@H]2Cn2cc(-c3ccccn3)nn2)oc(C(C)=O)c1C(=O)OC
The z-score of the first is lower: -0.539 for the first, 0.882 for the second.

First: C=CCN(Cc1ccccc1)C(=O)C(c1cccs1)N(CCOCCO)C(=O)/C=C\C(=O)O (stereo unspecified)
Second: O=C(NCc1ccccc1)[C@@]1(CCS(=O)(=O)c2ccccc2)N=C(c2ccc(OCCCO)cc2)O[C@H]1c1ccccc1
The z-score of the first is higher: 3.21 for the first, 0.0734 for the second.

Compared with `CCN(CC)c1ccc(N2CC=CC34O[C@@H]5/C=C\CCCOC(=O)C5[C@H]3C(=O)N(CCO)[C@@H]4C2=O)cc1` (stereo partly specified), `COc1ccc(CCN2C(=O)[C@@]3(c4ccc([N+](=O)[O-])cc4)CC(=O)N(C4CCCCC4)[C@@H]3c3ccc(CO)cc32)cc1` is lower in z-score: -0.155 for the first, -0.423 for the second.

First: COCCOC(=O)N1C(=O)[C@@]2(c3cc(C#CCCO)ccc31)[C@H](C(=O)N1CCN(c3ncccn3)CC1)[C@H]1C(=O)O[C@H](c3ccccc3)[C@H](c3ccccc3)N1[C@@H]2c1ccccc1OCCO
Second: COC(=O)C(CC#Cc1ccc2c(c1)[C@]1(C(=O)N2)[C@H](c2ccc(O)cc2)N2[C@H](c3ccccc3)[C@H](c3ccccc3)OC(=O)[C@H]2[C@@H]1C(=O)Nc1nc2ccccc2s1)C(=O)OC
The z-score of the first is lower: 0.69 for the first, 2.08 for the second.

First: CCOC(=O)C[C@H]1[C@H](OC(=O)c2ccc(C(=O)c3ccccc3)cc2)[C@@H](NC(=O)c2ccc(-c3ccccc3)cc2)c2cc(OCCCO)ccc2N1C(=O)c1ccccc1
Second: [N-]=[N+]=NCc1ccccc1[C@H]1OC(c2ccc(OCCCO)cc2)=N[C@@]1(Cc1ccccc1)C(=O)NCc1ccccc1
The z-score of the first is higher: 0.0156 for the first, -0.669 for the second.

Compared with `O=C1[C@H]2C=C(Br)[C@H](C[C@@H]2OCCCCO)[C@@]12CO2`, `O=C(NCc1ccccc1)[C@@H]1c2ccccc2C(=O)N(CC23CC4CC(CC(C4)C2)C3)[C@H]1c1ccc(CO)cc1` is higher in z-score: -0.401 for the first, -0.366 for the second.

`OC([C@@H]1CC(c2ccccc2)=NO1)[C@H]1CC(c2ccccc2)=NO1` (stereo partly specified) gave a z-score of 0.383.
